SW480 rerep = DNA re-replication induction in SW480 cells | Potency, µM (doses to about 46.1 µM), inactives show at the highest dose re-replication activation, usual class: activators | SW480 DNA re-replication, Hoechst DNA content imaging, 48 h | actives 1.8% (n = 340,000); note: potency is the fitted concentration of half-maximal effect; % of control where 0% means no effect; nearly all actives have a fitted effect of over 55% in size
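Readout is total intensity of Hoechst-stained nuclei, excited at 405 nm and collected at 500-530 nm. Compound treatment lasted 48 hr at 37 C in 5% CO2 before staining.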
KB-3-1 tox = kills parental KB-3-1 adenocarcinoma cells. AID 1347075. KB-3-1 viability, CellTiter-Glo ATP luminescence, 72 h. Potency, µM (doses to about 46.1 µM), actives largely listed as cytotoxic. actives 1.4% (n = 400,000); note: potency is the fitted concentration of half-maximal effect; % is set by controls: 0 for no effect and ±100 for the full control effect; nearly all actives have a fitted effect of over 60% in size
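72 h, 37 °C compound treatment of KB-3-1 parental cells; CellTiter-Glo added, 10 min, luminescence read. Data corrected against DMSO-only plates and normalized before curve fitting.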
MCF10A rerep = DNA re-replication induction in MCF 10a cells; Potency, µM (titrated, usually from 46.1 µM), for the others: at the top dose activity, positive = re-replication, hits mostly activators; AID 624296; MCF 10A DNA re-replication, Hoechst nuclear intensity, 48 h; actives 2.9% (n = 350,000); note: potency is the fitted concentration of half-maximal effect; % of control where 0% means no effect; nearly all actives have a fitted effect of over 50% in size
KB-V1 MDR tox = kills drug-selected multidrug resistant KB-V1 cells; KB-V1 MDR cells viability, CellTiter-Glo, 72 h; Potency, µM (highest dose often 46.1 µM), actives largely listed as cytotoxic; actives 3.4% (n = 400,000); AID 1347076; note: potency is the fitted concentration of half-maximal effect; % is set by controls: 0 for no effect and ±100 for the full control effect; nearly all actives have a fitted effect of over 60% in size
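Potencies derive from concentration-effect curves fitted to normalized luminescence (CellTiter-Glo) of KB-V1 cells treated for 72 h at 37 degrees C in phenol-red-free DMEM containing 10% FBS.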
Giardia killer = kills Giardia lamblia; Giardia lamblia trophozoite viability; actives 0.15% (n = 340,000); activity change, % at 7.66 µM, hits read low; in the data active = activity change below about -80%; inconclusive = between about -30% and that limit;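 note: parasites exposed to compound for two days anaerobically before the ATP read; % is set by controls: 0 for no effect and ±100 for the full control effect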
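Each well holds 100 Giardia trophozoites and compound. After two days (48 hrs) at 37 deg C in anaerobic conditions, ATP is quantified by luminescence.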
S-ASM inh = human S-ASM enzyme inhibition. placental ASM, HMU-PC fluorogenic substrate, 60 min. Potency, µM (highest dose often 57.5 µM), inactives show top-dose activity change, negative = inhibition, most hits filed as inhibitors. actives 0.006% (n = 340,000). AID 504937; note: potency is the fitted concentration of half-maximal effect
Target sequence (P17405 47-631 limits assumed): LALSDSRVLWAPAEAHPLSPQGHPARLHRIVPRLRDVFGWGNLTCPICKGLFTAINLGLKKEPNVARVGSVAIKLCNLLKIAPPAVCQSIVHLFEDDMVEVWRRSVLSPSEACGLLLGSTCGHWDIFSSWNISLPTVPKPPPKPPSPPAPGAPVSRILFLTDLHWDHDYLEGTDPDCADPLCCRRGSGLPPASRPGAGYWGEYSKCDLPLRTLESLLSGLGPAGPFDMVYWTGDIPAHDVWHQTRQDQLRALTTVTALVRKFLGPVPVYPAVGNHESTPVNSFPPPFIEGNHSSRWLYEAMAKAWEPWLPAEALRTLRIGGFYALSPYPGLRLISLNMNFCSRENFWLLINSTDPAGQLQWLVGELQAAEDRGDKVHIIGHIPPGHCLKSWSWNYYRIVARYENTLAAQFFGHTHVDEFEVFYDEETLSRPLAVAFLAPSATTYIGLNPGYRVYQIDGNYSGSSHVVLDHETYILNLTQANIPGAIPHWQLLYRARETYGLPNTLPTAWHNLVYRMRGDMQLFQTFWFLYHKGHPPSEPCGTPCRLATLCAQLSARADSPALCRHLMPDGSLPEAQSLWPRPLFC
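qHTS format. ASM enzyme prepared from human placenta hydrolyses the fluorogenic substrate HMU-PC0 (9 uM final) over 60 min at 37 °C after a 10 min compound preincubation.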
The depositor's hits bear a star; i = inactive; ? = inconclusive; / = no result shown; ! = not confirmed by another sample. The list is not random: actives were taken first. Their share in the collection is about 6.9%. Unless noted, calls come from the whole dose curve; as a rule, active = well fitted curve in the direction sought with a large enough effect; inconclusive = small, poorly fitted or top-dose-only effect, or another doubt; inactive = no such curve, though single readings can be large; an effect the other way counts as inactive or inconclusive.

SMILES | SW480 rerep | KB-3-1 tox | MCF10A rerep | KB-V1 MDR tox | Giardia killer | S-ASM inh
O=C(NNS(=O)(=O)c1ccccc1)c1cnn(-c2ccccc2)c1-n1cccc1 | -2% | i | 5% | 16µM* | -11 | -3%
Cc1csc(NC(=O)CSc2ncnc3c2cnn3-c2ccccc2Cl)n1 | 21% | ? | 22µM* | ? | 6 | -8%
Cn1cnc([N+](=O)[O-])c1S(=O)(=O)Oc1cccc2ccccc12 | 6.5µM* | ? | 5.8µM* | ? | 0 | 5%
C/C(=N\NC(=O)c1nnn(-c2nonc2N)c1CN1CCCCC1)c1ccccc1O | 15µM* | ? | 13% | i | -3 | 26%
COc1ccc(NC(=O)Cc2ccc(NC(=O)N3CCCCc4ccccc43)cc2)c(OC)c1 | / | i | / | i | / | /
Cc1ccc(-c2cc(NC=O)c3ncc(-c4cccc(C(=O)N(C)C)c4)n3c2)cc1 | / | ? | / | i | / | /
CCN(CC)C(=O)[C@H]1C[C@H](CC(=O)NCC23CC4CC(CC(C4)C2)C3)C(=O)N2CCc3c([nH]c4ccc(Cl)cc34)[C@]12C | 15µM* | i | 3% | ? | 2 | -12%
CCOc1ccc2nc(NCCNC(=O)Nc3ccccc3)c(C#N)cc2c1 | ? | i | ? | ? | 0 | 344%
Cc1ccc(-n2cc(CNCCCn3ccnc3C)c(-c3ccc(F)cc3)n2)cc1 | ? | ? | ? | 21µM* | 12 | -4%
CC(=O)NNC(=O)CC(=O)Nc1nc(C23CC4CC(CC(C4)C2)C3)cs1 | -1% | i | ? | i | -11 | -2%
Cc1ccc2nc(N3CCN(c4ccccc4)CC3)c(C=O)c(=O)n2c1 | 2% | i | -12% | i | -9 | -2%
Cc1ccc2c(CNCc3ccc(C)o3)c(C(=O)O)n(Cc3ccc(F)cc3)c2c1 | / | ? | / | i | / | /
O=C(Nc1cc(S(=O)(=O)Nc2ccc(Cl)cc2)ccc1O)c1ccc(S(=O)(=O)N2CCCCCC2)cc1 | 14% | i | ? | i | -4 | -20%
C=CCNC(=O)/C(=C\c1ccco1)NC(=O)c1ccco1 | 0% | i | -3% | i | -12 | -2%
COc1cccc(-c2ccc(NC(=O)C3CCCN(Cc4ccco4)C3)cc2)c1 (centres undefined) | 23% | / | ? | / | -9 | -3%
Cc1cc(C)c(NC(=O)CSc2nc3ccc(NC(=O)CSc4nnnn4Cc4ccccc4)cc3s2)c(C)c1 | -3% | i | 19% | 6.5µM* | 0 | -2%
O=C(Nc1sc2c(c1C(=O)O)CCC2)c1cccs1 | 3% | ? | 1% | 23µM* | -17 | 4%
Cc1cccc(N(CC(=O)NC2CCCCC2)C(=O)CCC(=O)Nc2nccs2)c1 | -13% | i | -1% | i | 7 | 1%
COc1ccc(-n2c(=O)c3c(C)c(C)sc3n(CC(=O)NCc3ccc(C)cc3)c2=O)c(OC)c1 | / | i | / | i | / | /
O=C(NCc1ccco1)c1cnn2c(C(F)F)cc(-c3ccccc3)nc12 | 17% | i | 8.2µM* | i | 0 | 216%
COc1cc(C2C3=C(COC3=O)Oc3cc4c(cc32)OCO4)cc(OC)c1OC (centres undefined) | 0.13µM* | 0.58µM* | 0.23µM* | 0.1µM*! | 0 | -1%
COc1ccc2c(c1OC)OCC2C (centres undefined) | 8% | ? | ? | 15µM* | -2 | -4%
Cc1ccc(-c2nnc(NC(=O)C3=COCCO3)o2)c(C)c1 | -307% | i | 3% | ? | -25 | 3%
O=c1c2ccccc2nc(/C=C/c2cc(Br)ccc2O)n1CCCO | ? | 21µM* | ? | ? | -4 | 3%
CCCn1nc(NC(=O)c2cccs2)c2cc3cc(OC)ccc3nc21 | 15µM* | i | ? | ? | -11 | 414%
SMILES | SW480 rerep | KB-3-1 tox | MCF10A rerep | KB-V1 MDR tox | Giardia killer | S-ASM inh
CC(=O)Nc1ccc(/C=C/c2ccnc3ccccc23)cc1[N+](=O)[O-] | / | ? | / | i | / | /
COC(=O)c1ccccc1NC(=O)N1CCCC1 | 1% | i | -4% | ? | 5 | -3%
O=C(c1ccc(-c2ccccc2Cl)o1)N1CCN(S(=O)(=O)c2cccs2)CC1 | 23% | i | ? | 21µM* | 7 | -1%
CSc1ccccc1NC(=O)CO/N=C(\C)c1cc2ccccc2o1 | 0% | i | ? | i | 2 | -6%
O=c1cc(Cl)c(-c2ccccc2)nn1Cc1ccc(Cl)cc1 | 21% | i | ? | i | 3 | -3%
CS(=O)(=O)c1nc([N+](=O)[O-])nn1CCCc1ccccc1 | -129% | 26µM* | 4.6µM* | ? | 7 | -1%
